Screening results as filed in PubChem.
Most compounds without a hit are left out; they make up all but 2.9% or so of the library.
14-3-3 Bad PPI: inhibitors of 14-3-3 zeta/Bad binding, primary screen, biochemical, TR-FRET, bovine 14-3-3 zeta | inhibition, % at 21.7 µM | AID 781, 2007 | 0.71% of 220,000 active | TR-FRET 14-3-3zeta/Dy647-pBad peptide displacement, 1 h | 14-3-3 protein zeta/delta (Bos taurus), P63103;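 active = inhibition above about 70%, limit read from the data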;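 also: 0% = full 14-3-3 plus peptide FRET controls and 100% = background without 14-3-3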
Mcl1 Bid PPI: Mcl-1/Bid binding inhibitors, primary screen, biochemical, TR-FRET, 1536-well. AID 1021, 2008. inhibition, % at 21.7 µM. Induced myeloid leukemia cell differentiation protein Mcl-1 (Homo sapiens), Q07820. 0.97% of 220,000 active. TR-FRET Mcl-1/Bid-Dy647 peptide binding;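 active = compounds that cut the binding signal by more than half at the single screening dose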;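 also: His-tagged Mcl-1 with europium anti-His antibody binding Bid BH3 peptide; 0% = Mcl-1 plus peptide wells and 100% = peptide-only wells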
Mcl1 Noxa PPI: Mcl-1/Noxa binding inhibitors, primary screen, biochemical, TR-FRET, 1536-well. inhibition, % at 21.7 µM. AID 1022, 2008. 1.5% of 220,000 active. TR-FRET Mcl-1/Noxa peptide binding, 2 h;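 active = compounds that cut the protein-peptide binding signal by more than 50% relative to plate controls in a single-dose test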;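 also: His-tagged Mcl-1 with rhodamine Noxa BH3 peptide and terbium anti-His antibody; 0% = Mcl-1 plus Noxa peptide wells and 100% = peptide-only wells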
Bim-Mcl-1: inhibitors of Bim peptide binding to Mcl-1, primary screen, biochemical, bead-based flow cytometry, multiplex | Induced myeloid leukemia cell differentiation protein Mcl-1 (Homo sapiens), Q07820 | Bim peptide-Mcl-1 binding | inhibition, % at 10 µM | 0.1% of 190,000 active | AID 1009, 2008; in the data active = inhibition above about 40%;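 also: 0% = no compound tracer wells and 100% = peptide blocker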
Hck Nef HTS: inhibitors of Nef-activated human Hck kinase, primary screen, biochemical, Z-Lyte FRET, 384-well, Hck-YEEI. Recombinant Hck-YEEI plus Nef, Z-Lyte FRET kinase assay. inhibition, % at 20 µM. 0.68% of 220,000 active;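 active = Hck-Nef kinase inhibition above about 50%, limit read from the data; inactive = inhibition below that limit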;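 also: 0% = DMSO with Hck plus Nef and 100% = Hck alone without Nef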
Pf gamet viab: late stage P. falciparum gametocyte viability inhibitors, primary screen, ATP luminescence, HTS | P. falciparum stage V gametocytes, 24 h | inhibition, % at 10.9 µM | 0.065% of 150,000 active;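 active = inhibition above the mean plus 3 SD of compounds within the control limits, set per campaign, cut at about 38% in these data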;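 also: 0% = DMSO wells and 100% = medium only without gametocytes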
* hit, by the source's call; . = no result given; [ ] = dose if it differs, or a comment.

SMILES	14-3-3 Bad PPI	Mcl1 Bid PPI	Mcl1 Noxa PPI	Bim-Mcl-1	Hck Nef HTS	Pf gamet viab
C=CCNC(=O)c1c(N)n(Cc2ccco2)c2nc3ccccc3nc12	6	-10	57*	-1	36	.
O=C1NC(=O)N(c2ccccc2)C(=O)/C1=C\c1ccc([N+](=O)[O-])s1	10	-25	69*	.	20	-8
N#Cc1ccc(/C=C/C(=O)O)cc1	3	-11	-4	.	0	-11
COc1ccc2c(c1)NP(=S)(Oc1ccccc1)N2 (stereo not drawn)	14	-51	52*	.	-2	.
COc1ccc(OC)c(N2C(=O)NC(=O)/C(=C\c3ccc([N+](=O)[O-])s3)C2=O)c1	6	-34	49	0	36	16
Cc1ccc(N2C(=O)NC(=O)/C(=C/c3ccoc3)C2=O)cc1	75*	-80	77*	.	55*	13
CN1C(=O)NC(=O)/C(=C/c2ccc([N+](=O)[O-])o2)C1=O	25	-66	24	.	23	-4
CCOC(=O)CNC(=O)CSP(=S)(OCC)OCC	3	-16	20	-1	2	9
COC(=O)c1ccc(CN2CCN(Cc3ccccc3)CC2)cc1	76*	2	10	5	4	1
CCCC[n+]1cc(=N)o[n-]1	.	.	.	.	.	-7
COc1cccc(-n2c(=S)[nH]c3ccccc3c2=O)c1	-10	-29	11	-2	12	-9
O=S(=O)(NC1CCCCCCC1)OCC(Cl)(Cl)Cl	.	.	.	.	.	-24
COC(=O)c1ccccc1N=Cc1c(O)[nH]c(=S)[nH]c1=O	-2	-19	4	-1	21	4
CN1C(=O)NC(=O)/C(=C/c2ccc([N+](=O)[O-])s2)C1=O	6	-51	53*	.	-3	-11
O=C1NC(=O)N(c2ccccc2)C(=O)/C1=C\C=C\c1ccccc1	-4	-1	70*	.	14	13
Cc1ccc(N2C(=O)NC(=O)/C(=C\c3cnc(-c4ccccc4)nc3)C2=O)cc1	13	-10	75*	3	8	.
CCC(=NC(C)c1ccccc1)c1c(O)[nH]c(=O)[nH]c1=O (stereo not drawn)	-1	90*	-9	.	17	9
Cc1cc2c(C(C)C)c(O)c(O)c(C=O)c2c(O)c1-c1c(C)cc2c(C(C)C)c(O)c(O)c(C=O)c2c1O	82*[fluorescence artefact?]	100*	118*	2	102*	.
COc1cc(/C=C/c2nc3ccccc3c(=O)n2-c2cccc(O)c2)ccc1O	52	63*	96*	.	-19	13
CCC1C(c2ccccc2)NC(c2ccccc2)CC1(O)c1ccc(F)cc1 (stereo not drawn)	2	-42	25	.	19	1
CCN1CCN(Cc2ccc(C)cc2C)CC1	77*	42	20	0	-3	-20
CN1C(=O)NC(=O)/C(=C\c2ccc([N+](=O)[O-])o2)C1=O	19	-69	31	1	24	.
N/C(=N\N=C/c1ccc(-c2ccc(O)c(C(=O)O)c2)o1)N[N+](=O)[O-]	95*[fluorescence artefact?]	24	87*	-1	10	.
CC(c1ccccc1)[n+]1ccccc1 (stereo not drawn)	.	.	.	.	.	16
COC(=O)C1=C(c2ccc(F)cc2OCc2ccccc2)C[C@@H]2CC[C@H]1N2C(=O)NCCNC(C)=O	.	.	.	.	.	-3
SMILES	14-3-3 Bad PPI	Mcl1 Bid PPI	Mcl1 Noxa PPI	Bim-Mcl-1	Hck Nef HTS	Pf gamet viab
CN[C@H]1C[C@H]2O[C@@](C)([C@H]1OC)n1c3ccccc3c3c4c(c5c6ccccc6n2c5c31)C(=O)NC4	11	12	62*	-3	.	.
Cc1ccc(OCCSC2=NN2c2cc(C)nc(N)n2)cc1	1	7	-14	-3	3	13
CC(C)C(=O)c1cn(Cc2ccc(C#N)cc2)c2ccccc12	14	-5	4	-2	7	9
CC(=O)N1CCCSC1=Nc1ccccc1	-3	-10	0	-4	21	-6
O=C1NC(=O)N(c2ccccc2)C(=O)/C1=C\c1ccc([N+](=O)[O-])o1	57	10	63*	.	55*	.
Cc1cccc(-n2c(O)c(/C=C/C=Nc3ccccc3)c(=O)[nH]c2=O)c1	-13	-28	6	0	6	.
